Results from PubChem BioAssay AID1159580 (chemical genetic matrix, 2015).
Where “and” joins values, the source holds several entries; their conditions need not be identical. Identical values can stand only once. Hit rate of the full screen: of about 5,500 compounds, about 2,000 (36%) were called active. Inconclusive results (about 18%) are left out. Cut-off read from the data, not from the text of the source: active = normalized growth mostly below about 0.91 (no sharp cut-off); inconclusive = no clear call, values can overlap the other calls; inactive = mostly above about 0.92. This is one part of the list.

Test: chemical genetic growth profiling, strain panel (AID 1159580);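 note: tested at 20 µM; growth read once vehicle control cultures reached saturation at 30 °C; 1 = growth at the plate median or of vehicle wells; lower values mean less growth of the strain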
Conditions: growth OD

Measured: normalized growth

NC(N)=NCCCCN=C(N)N
inactive: S. cerevisiae deletion strains, locus YKL009W, strain mrt4, active compounds read low 1 | S. cerevisiae deletion strains, locus YKL068W, active compounds read low 0.988 | S. cerevisiae deletion strains, locus YKL085W, strain MDH1 (second series), active compounds read low 1.03 | S. cerevisiae deletion strains, locus YKL085W, strain MDH1, active compounds read low 1.03 | S. cerevisiae deletion strains, locus YKL160W, strain elf1, active compounds read low 1.02 | S. cerevisiae deletion strains, locus YKL190W, strain CNB1, active compounds read low 0.985 | S. cerevisiae deletion strains, locus YKR001C, strain vps1, active compounds read low 1.01 | S. cerevisiae deletion strains, locus YKR026C, strain gcn3, active compounds read low 0.995 | S. cerevisiae deletion strains, locus YKR091W, strain srl3, active compounds read low 1 | S. cerevisiae deletion strains, locus YLL001W, strain dnm1, active compounds read low 1.01 | S. cerevisiae deletion strains, locus YLL026W, active compounds read low 1.01 | S. cerevisiae deletion strains, locus YLL041C, strain sdh2, active compounds read low 0.986 | S. cerevisiae deletion strains, locus YLR027C, strain aat2, active compounds read low 1 | S. cerevisiae deletion strains, locus YLR039C, strain RIC1, active compounds read low 0.99 | S. cerevisiae deletion strains, locus YLR058C, strain SHM2, active compounds read low 0.972 | S. cerevisiae deletion strains, locus YLR102C, strain apc9, active compounds read low 0.993 | S. cerevisiae deletion strains, locus YLR113W, strain HOG1, active compounds read low 0.97 | S. cerevisiae deletion strains, locus YLR221C, strain rsa3, active compounds read low 1.04 | S. cerevisiae deletion strains, locus YLR258W, strain gsy2, active compounds read low 1.01 | S. cerevisiae deletion strains, locus YLR262C, strain YPT6 (second series), active compounds read low 1.02 | S. cerevisiae deletion strains, locus YLR262C, strain YPT6, active compounds read low 0.963 | S. cerevisiae deletion strains, locus YLR268W, strain sec22, active compounds read low 0.978 | S. cerevisiae deletion strains, locus YLR320W, strain mms22, active compounds read low 1.05 | S. cerevisiae deletion strains, locus YLR330W, strain CHS5, active compounds read low 0.993 | S. cerevisiae deletion strains, locus YLR342W, strain FKS1 (second series), active compounds read low 1.03 | S. cerevisiae deletion strains, locus YLR342W, strain FKS1, active compounds read low 0.993 | S. cerevisiae deletion strains, locus YLR357W, strain rsc2, active compounds read low 0.998 | S. cerevisiae deletion strains, locus YLR370C, strain arc18, active compounds read low 0.991 | S. cerevisiae deletion strains, locus YLR371W, strain rom2, active compounds read low 0.95 | S. cerevisiae deletion strains, locus YLR384C, strain iki3, active compounds read low 0.997 | S. cerevisiae deletion strains, locus YLR418C, strain cdc73, active compounds read low 0.971 | S. cerevisiae deletion strains, locus YML016C, strain PPZ1, active compounds read low 0.992 | S. cerevisiae deletion strains, locus YML032C, strain rad52, active compounds read low 1.01 | S. cerevisiae deletion strains, locus YML120C, strain ndi1, active compounds read low 0.998 | S. cerevisiae deletion strains, locus YML124C, strain tub3, active compounds read low 0.997 | S. cerevisiae deletion strains, locus YMR058W, strain fet3, active compounds read low 0.998 | S. cerevisiae deletion strains, locus YMR078C, strain ctf18, active compounds read low 0.992 | S. cerevisiae deletion strains, locus YMR125W, strain sto1, active compounds read low 0.963 | S. cerevisiae deletion strains, locus YMR129W, active compounds read low 1 | S. cerevisiae deletion strains, locus YMR205C, strain PFK2, active compounds read low 1.03 | S. cerevisiae deletion strains, locus YMR223W, strain ubp8, active compounds read low 1.01 | S. cerevisiae deletion strains, locus YMR231W, strain pep5, active compounds read low 0.993 | S. cerevisiae deletion strains, locus YMR263W, strain SAP30, active compounds read low 0.953 and 0.994 | S. cerevisiae deletion strains, locus YMR307W, strain GAS1, active compounds read low 1.06 and 0.991 | S. cerevisiae deletion strains, locus YNL067W, strain RPL9B, active compounds read low 0.972 | S. cerevisiae deletion strains, locus YNL071W, strain lat1, active compounds read low 0.991 | S. cerevisiae deletion strains, locus YNL128W, strain TEP1, active compounds read low 0.92 and 0.999 | S. cerevisiae deletion strains, locus YNL153C, strain GIM3, active compounds read low 0.978 | S. cerevisiae deletion strains, locus YNL175C, strain NOP13, active compounds read low 1.01 | S. cerevisiae deletion strains, locus YNL183C, strain NPR1, active compounds read low 0.92 | S. cerevisiae deletion strains, locus YNL197C, strain WHI3, active compounds read low 1.02 | S. cerevisiae deletion strains, locus YNL209W, strain ssb2, active compounds read low 1.01 | S. cerevisiae deletion strains, locus YNL224C, strain SQS1, active compounds read low 1.01 | S. cerevisiae deletion strains, locus YNL233W, strain BNI4, active compounds read low 0.979 | S. cerevisiae deletion strains, locus YNL248C, strain rpa49, active compounds read low 0.967 | S. cerevisiae deletion strains, locus YNL250W, strain rad50, active compounds read low 0.98 | S. cerevisiae deletion strains, locus YNL271C, strain bni1, active compounds read low 0.994 | S. cerevisiae deletion strains, locus YNL298W, strain CLA4, active compounds read low 0.994 | S. cerevisiae deletion strains, locus YNL307C, strain MCK1, active compounds read low 1.01 | S. cerevisiae deletion strains, locus YNL322C, strain KRE1 (second series), active compounds read low 1 | S. cerevisiae deletion strains, locus YNL322C, strain KRE1, active compounds read low 0.977 | S. cerevisiae deletion strains, locus YNR049C, strain mso1, active compounds read low 0.997 | S. cerevisiae deletion strains, locus YNR052C, strain pop2, active compounds read low 0.997 | S. cerevisiae deletion strains, locus YOL006C, strain TOP1, active compounds read low 0.957 | S. cerevisiae deletion strains, locus YOL012C, strain htz1 0.788 | S. cerevisiae deletion strains, locus YOL147C, strain pex11, active compounds read low 0.993 | S. cerevisiae deletion strains, locus YOR001W, strain rrp6, active compounds read low 0.97 | S. cerevisiae deletion strains, locus YOR061W, strain CKA2, active compounds read low 0.955 | S. cerevisiae deletion strains, locus YOR069W, strain VPS5, active compounds read low 0.999 | S. cerevisiae deletion strains, locus YOR070C, strain gyp1, active compounds read low 1.02 | S. cerevisiae deletion strains, locus YOR080W, strain dia2, active compounds read low 1.01 | S. cerevisiae deletion strains, locus YOR083W, strain WHI5 (second series), active compounds read low 0.988 | S. cerevisiae deletion strains, locus YOR083W, strain WHI5, active compounds read low 1.04 | S. cerevisiae deletion strains, locus YOR106W, strain vam3, active compounds read low 1.03 | S. cerevisiae deletion strains, locus YOR136W, strain idh2, active compounds read low 0.997 | S. cerevisiae deletion strains, locus YOR144C, strain elg1, active compounds read low 0.999 | S. cerevisiae deletion strains, locus YOR184W, strain ser1, active compounds read low 1.03 | S. cerevisiae deletion strains, locus YOR231W, strain MKK1, active compounds read low 0.968 | S. cerevisiae deletion strains, locus YOR265W, strain rbl2, active compounds read low 1.01 | S. cerevisiae deletion strains, locus YOR270C, strain vph1, active compounds read low 0.991 | S. cerevisiae deletion strains, locus YOR290C, strain snf2, active compounds read low 0.968 | S. cerevisiae deletion strains, locus YOR316C, strain cot1, active compounds read low 0.988 | S. cerevisiae deletion strains, locus YPL051W, strain arl3, active compounds read low 1.04 | S. cerevisiae deletion strains, locus YPL055C, strain LGE1, active compounds read low 0.95 and 0.989 | S. cerevisiae deletion strains, locus YPL078C, strain atp4, active compounds read low 1.01 | S. cerevisiae deletion strains, locus YPL106C, strain sse1, active compounds read low 1.01 | S. cerevisiae deletion strains, locus YPL240C, strain hsp82, active compounds read low 1.01 | S. cerevisiae deletion strains, locus YPL241C, strain CIN2, active compounds read low 0.988 and 0.994 | S. cerevisiae deletion strains, locus YPL256C, strain CLN2, active compounds read low 0.979 | S. cerevisiae deletion strains, locus YPR119W, strain clb2, active compounds read low 1 | S. cerevisiae deletion strains, locus YPR141C, strain kar3, active compounds read low 0.975 | S. cerevisiae deletion strains, locus YPR163C, strain tif3, active compounds read low 1 | S. cerevisiae deletion strains, locus YPR167C, strain met16, active compounds read low 0.988 | S. cerevisiae deletion strains, strain wtn01, active compounds read low 0.983 | S. cerevisiae strains, strain wild type, active compounds read low 0.998
